# This excerpt belongs to a sample that is enriched for hits.
# PD-1 reversal = activators reversing PD-1 mediated T-cell inhibition, primary screen, luminescence, primary human CD4 T cells, PD-L1 beads; CellTiter-Glo 96 h; activation, % (test concentration not listed); 29,000 tested, under 10 active; AID 2316, 2010; call rule not given here;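 also: 0% = median vehicle wells and 100% = positive control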
# STK33 inh = STK33 kinase inhibitors, primary screen, biochemical, luminescence, ADP-Glo, MBP substrate | 27,000 tested, 0.44% active | inhibition, % at 12.5 µM; in the data active = inhibition above about 20%; inconclusive = no clear call, values can overlap the other calls
# Target sequence (Q9BYT3 whole entry, looked up): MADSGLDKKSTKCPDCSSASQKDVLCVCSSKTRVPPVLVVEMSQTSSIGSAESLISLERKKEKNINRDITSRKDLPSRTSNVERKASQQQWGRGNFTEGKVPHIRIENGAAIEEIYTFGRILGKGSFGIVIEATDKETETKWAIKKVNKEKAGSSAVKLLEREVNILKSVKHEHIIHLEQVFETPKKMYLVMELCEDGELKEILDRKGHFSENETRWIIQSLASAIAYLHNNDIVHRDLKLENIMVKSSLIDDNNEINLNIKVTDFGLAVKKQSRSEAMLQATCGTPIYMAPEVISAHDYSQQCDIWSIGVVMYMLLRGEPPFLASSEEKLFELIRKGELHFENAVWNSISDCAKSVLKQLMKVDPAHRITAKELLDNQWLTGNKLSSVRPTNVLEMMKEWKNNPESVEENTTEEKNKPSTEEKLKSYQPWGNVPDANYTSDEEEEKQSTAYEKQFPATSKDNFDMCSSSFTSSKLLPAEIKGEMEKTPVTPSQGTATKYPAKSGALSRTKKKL
# NOMO-1 viab = NOMO-1 AML cell viability reduction, primary screen, STK33 inhibitor project, CellTiter-Glo luminescence. NOMO-1 AML viability, 72 h. inhibition, % (no concentration beside the values). 37,000 tested, 7.5% active; in the data active = inhibition above about 80%; inconclusive = no clear call, values can overlap the other calls
# Active calls of the source: *; ? = inconclusive; · = not tested or not shown.
SMILES,PD-1 reversal,STK33 inh,NOMO-1 viab
O=C(CN1C(=O)c2ccccc2C1=O)Nc1ccc(S(=O)(=O)N2CCCCCC2)cc1,3,-1,-14
COc1cc(NC(=O)Cc2ccc(F)cc2)cc(S(=O)(=O)c2ccc(Cl)cc2)c1,0,·,75
Cc1ccc(S(=O)(=O)N2c3ccccc3C(C)(c3ccccc3)CC2(C)C)cc1 (stereo not given),-1,·,108*
COc1ccc(OC)c(C2Nc3nc4ccccc4n3C(C)=C2C(=O)Nc2ccc(C)cc2C)c1 (stereo not given),-1,-1,85*
Cc1nnc(Nc2cccc(Cl)c2C)s1,0,·,10
NC(=O)c1c(NC(=O)COc2ccc(Cl)cc2Cl)sc2c1CCCC2,·,1,25
CN1CCCC(CC2c3ccccc3Sc3ccccc32)C1 (stereo not given),·,-6,50
N#CCCN(Cc1ccccc1)C(=O)c1ccccc1[N+](=O)[O-],0,-1,3
CCCCc1ccc(NC(=O)N=S2CCN(C(=O)c3ccc(Cl)cc3)CC2)cc1,-3,·,64
C[C@@H]1CN([C@@H](C)CO)C(=O)c2cc(NC(=O)Nc3cccc4ccccc34)ccc2O[C@@H]1CN(C)Cc1ccc2c(c1)OCO2,-2,·,43
O=C1N(CCS(=O)(=O)c2ccccc2)Cc2ccccc2[C@@H]2OC(c3ccc(OCCCO)cc3)=N[C@]12Cc1ccccc1,·,10,·
COc1ccc(C(=O)CC2(O)C(=O)N(Cc3ccccc3Cl)c3ccc(Cl)cc32)cc1OC (stereo not given),-2,2,90*
C[C@@H]1CN([C@H](C)CO)C(=O)c2cccc(NC(=O)c3ccc(-c4nccs4)cc3)c2O[C@@H]1CN(C)CC1CCCCC1,0,·,2
CCN(CC)C(=S)C(=O)Nc1cc(C(F)(F)F)cc(C(F)(F)F)c1,-2,·,109*
CC(=O)Nc1cc2ccccc2oc1=O,·,1,41
CC(C)(Oc1ccc(Cl)cc1)C(=O)Nc1cccc(-c2nc3ncccc3o2)c1,0,0,42
C[C@@H]1CN([C@H](C)CO)C(=O)Cc2cc(NC(=O)Nc3ccc(C(F)(F)F)cc3)ccc2O[C@H]1CN(C)S(=O)(=O)c1cccs1,3,4,12
Cc1cc(C)cc(N(C(C)C(=O)Nc2cccc(C(F)(F)F)c2)S(C)(=O)=O)c1 (stereo not given),-1,-5,19
COC(=O)c1sccc1NC(=O)COc1cccc(C)c1,-2,1,7
C[C@H](CO)N1C[C@H](C)[C@@H](CN(C)S(=O)(=O)c2cccs2)Oc2c(NC(=O)Nc3ccc(C(F)(F)F)cc3)cccc2C1=O,2,·,45
O=C(COc1ccc(Br)cc1)Nc1cccc(-c2nc3ccccc3o2)c1,2,0,18
N#Cc1ccc(NC(=O)CCC(=O)O)cc1,·,1,·
C=C1[C@@H]2CC[C@H]3[C@@]4(C)C(C[C@H](OC(=O)[C@]5(C)O[C@@H]5C)[C@]3(C2)[C@@H]1OC(C)=O)[C@](C)(C(=O)OC)CC[C@H]4OC(C)=O (stereo not given in full),-1,-4,88*
CCOC(=O)CSc1n[nH]c(-c2ccc(Cl)cc2)n1,0,-4,119*
C[C@H]1CN([C@@H](C)CO)C(=O)c2cccc(NC(=O)C3CCCCC3)c2O[C@H]1CN(C)Cc1ccc(-c2ccccc2)cc1,0,·,87*
SMILES,PD-1 reversal,STK33 inh,NOMO-1 viab
CCN1C(=O)/C(=C2\SC(=S)N(c3cccc(Cl)c3)C2=O)c2ccccc21,-1,-2,?
O=C(Nc1sc2c(c1C(=O)NCc1ccco1)CCC2)c1sc2ccccc2c1Cl,2,-3,22
CC1CC[C@@]2(OC1)O[C@H]1CC3C4CC=C5C[C@@H](O[C@@H]6O[C@H](CO)[C@@H](O[C@@H]7O[C@@H](C)[C@H](O)[C@@H](O)[C@H]7O)[C@H](O)[C@H]6O[C@@H]6O[C@@H](C)[C@H](O)[C@@H](O)[C@H]6O)CC[C@]5(C)C4CC[C@]3(C)[C@@]1(O)[C@@H]2C (stereo not given in full),-15,-9,119*
C=C1C(=O)O[C@H]2[C@H]1[C@@H](OC(=O)/C(C)=C/C)C(OC(C)=O)/C(C(=O)OC)=C\CC[C@@]1(C)O[C@H]21 (stereo not given in full),-12,-2,119*
Clc1ccc(-c2cnc3n2CCC3)cc1Cl,0,·,112*
Cc1ccc(S(=O)(=O)Nc2ccc3c(c2)CC(=O)N([C@H](C)CO)C[C@@H](C)[C@@H](CN(C)Cc2ccccc2)O3)cc1,0,-2,85*
C[C@H]1CN([C@@H](C)CO)C(=O)c2cccc(NC(=O)Nc3ccc(F)cc3)c2O[C@H]1CN(C)Cc1ccc(C(F)(F)F)cc1,-4,·,61
Nc1cc(N)nc(SCC(=O)Nc2cccc(Cl)c2Cl)n1,-1,4,23
COC(=O)CNC(=O)c1cn(-c2ccccc2)nc1-c1cccs1,0,-1,105*
COc1ccc(OC)c(NC(=O)c2ccc(CSc3ncnc4nc[nH]c34)cc2)c1,1,·,42
COc1c(O)cc2c(c1O)C(=O)CC(c1ccccc1)O2 (stereo not given),-3,-2,13
CCN(C(=O)c1cccc(C(=O)N(CC)c2ccccc2)c1)c1ccccc1,2,-1,20
CCOc1ccc(Cl)cc1S(=O)(=O)n1cnc2ccccc21,·,0,114*
C[C@H](CO)N1C[C@H](C)[C@@H](CN(C)Cc2ccc(Oc3ccccc3)cc2)Oc2ccc(NC(=O)CCC(F)(F)F)cc2C1=O,0,·,2
C[C@@H]1CN([C@H](C)CO)C(=O)Cc2cc(NC(=O)Nc3cccc4ccccc34)ccc2O[C@H]1CN(C)CC1CCCCC1,·,4,9
C=CCN1C(=O)CN2c3ccccc3C(C)(C)C12C (stereo not given),1,·,-11
COc1cc2c(cc1OC)CN(C(=O)[C@H]1[C@@H]3C(=O)O[C@@H](c4ccccc4)[C@@H](c4ccccc4)N3[C@@H](c3ccc(OCCO)cc3)[C@]13C(=O)Nc1ccc(C#CC4=CCCCC4)cc13)CC2,·,22*,·
C[C@@H]1CN([C@H](C)CO)C(=O)c2cccc(NC(=O)Nc3ccc(C(F)(F)F)cc3)c2O[C@H]1CN(C)C(=O)Nc1ccccc1,-2,·,93*
Cc1nc(-c2ccccc2)sc1C(=O)C1C(=O)C(=O)N(CCN(C)C)C1c1cccc([N+](=O)[O-])c1 (stereo not given),2,-2,-11
Cc1cc(C)c2c(n1)sc1c(SCC(=O)c3ccc(Br)cc3)ncnc12,1,·,21
OCCCNc1ncnc2oc(-c3ccccc3)c(-c3ccccc3)c12,·,32*,40
COC(=O)CC1C(=O)NCCN1C(=S)Nc1cccc(OC)c1 (stereo not given),·,0,13

# Assay outcomes from PubChem BioAssay.
